Consider 40 compounds from PubChem BioAssay (NCI).

Each structure is given as a SMILES string. Where “and” joins values, the source holds several entries; their conditions need not be identical. Equal values may be shown once. The panel holds about 83,000 compounds, 20% with a hit somewhere; the sample as a whole holds those more often.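 Assay: single dose, 48 h. Readout: percent growth (0 = no net growth; negative = cell death). Active: <10.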 Values without a mark were called inactive. Calls of active or inactive are those of the source.

This test has as its system EKVX NSCLC. Description: NCI-60 one-dose screen, 48 h (100 = growth as untreated, 0 = no growth, -100 = all killed). As to conditions: 10 µM unless noted.
In the case of `NNc1nnc2nc(Nc3ccccc3)nc(Nc3ccc(S(N)(=O)=O)cc3)n12`, the growth is 99.4%. The result for `Brc1ccc2[nH]cc(-c3nn4cc(-c5nccs5)nc4s3)c2c1` reads 64.9%; that for `Nn1c(=O)n(-c2cccc(C(F)(F)F)c2)c(=O)c2cc(-c3ccc(F)cc3F)ccc21`, 3.55% (active). The result for `CN(C)CCNc1ccc2ncc(C#Cc3cncc(C(=O)Nc4ccc(CN5CCN(C)CC5)c(C(F)(F)F)c4)c3)n2n1` reads 7.33% (active); that for `O=S(=O)(Oc1ccc(-c2cn3ccoc3n2)cc1)C1CCCCC1`, 100%.

As to `O=C(N/N=C\c1ccc([N+](=O)[O-])cc1)c1ccc2nc(-c3ccc(Br)cc3)[nH]c2c1`, the growth was 45.4%. The result for `Cc1ccsc1[C@H]1c2[nH]c3ccccc3c2C[C@H]2C(=O)N(CCCCCCC(=O)NO)CC(=O)N12` reads 87.3%. The figure for `Cc1ccc(N2CCN(C3=C(Cl)C(=O)c4ncccc4C3=O)CC2)cc1` is 97%; for `N#Cc1cccc(-c2cc(-c3ccc4c(c3)OCCO4)[nH]n2)c1` it is 63.3%. The figure for `COc1cc2cc(Oc3ccc(NC(=O)c4cc(C(F)(F)F)cc(C(F)(F)F)c4)cc3)c(C)nc2cc1OCCN1CCOCC1` is 57.7%. For the compound `N#C/C(=N\Nc1ccc(F)cc1)C(=O)Nc1cc(-c2ccccc2)nn1-c1ccccc1`, the growth was 5.52% (active). `CN(C)CCCOc1ccc(C(=C(c2ccccc2)C2CCCC2)c2ccc(OCCCN(C)C)cc2)cc1`: the growth is -82.2% (active).

In the case of `NC(=O)c1ncn2c(=O)n(CCF)nnc12`, the growth was 92.5%. The result for `CN1CCN(c2ccc(Nc3nc(NCCNS(=O)(=O)c4ccc(Cl)cc4)c4sccc4n3)cc2)CC1` reads 91.6%; that for `COc1cc(-c2nc(-c3ccccc3)[nH]c2-c2ccnc(NCCCNS(=O)(=O)c3ccc(C(F)(F)F)cc3)n2)ccc1Cl`, 30% and 44.9%; that for `CC1(C)CC[C@]23CC[C@]4(C)[C@H](CC[C@@H]5[C@@]6(C)CC[C@H](N)C(C)(C)[C@@H]6CC[C@]54C)[C@H]2[C@H]1OC3`, 63.1%. The figure for `Clc1ccc2[nH]cc(-c3nn4cc(-c5cccnc5)nc4s3)c2c1` is 84.1%; for `NS(=O)(=O)c1ccc(Nc2nc(N/N=C/c3ccc4c(c3)OCO4)nc(Nc3ccccc3)n2)cc1` it is 73.2%; for `Brc1cc(-c2cc(-c3ccc4c(c3)OCCO4)[nH]n2)cs1` it is 62.4%. The result for `CC1=C(C)C(=O)C(Nc2ccc(C)c(C)c2)=C(Br)C1=O` reads 34.2%; that for `COC(=O)N1CCN(CCNCc2ccc(NC(=O)c3ccc(C)c(C#Cc4cnc5cccnn45)c3)cc2C(F)(F)F)CC1`, 48.9%. Regarding `O=C(CCCCCCN1CC(=O)N2[C@@H](c3cccs3)c3[nH]c4ccccc4c3C[C@H]2C1=O)NO`, the growth is 92.2%. For the compound `C=C(C)[C@@H]1CC[C@]2(C(=O)N3CCN(C)CC3)CC[C@]3(C)[C@H](CC[C@@H]4[C@@]5(C)CC[C@H](OP(=O)(OCC)OCC)C(C)(C)[C@@H]5CC[C@]43C)[C@@H]12`, the growth is 72.8%.

Regarding `CC(=O)N(O)CCCCCNC(=O)CCC(=O)N(O)CCCCCNC(=O)CCC(=O)N(O)CCCCCN(CCCCCCCCCC[P+](c1ccccc1)(c1ccccc1)c1ccccc1)CCCCCCCCCC[P+](c1ccccc1)(c1ccccc1)c1ccccc1`, the growth was 5.96% (active).

Turning to `Cc1[nH]c(C(=O)Nc2ccccc2OCc2cccc(C(=O)NCCN)c2)cc1Cl`, the growth is 105%. The figure for `CCOC(=O)Nc1ccc2c(ccn2C(=O)c2cccc(F)c2)c1` is 44.1%; for `O=C(Nc1ccc(N=Cc2c(O)[nH]c3ccccc23)cc1)Nc1ccc(S(=O)(=O)Nc2ncccn2)cc1` it is 98.1%. The figure for `Fc1cccc(Cl)c1/C=N/Nc1nc(N/N=C/c2c(F)cccc2Cl)nc(N2CCCCC2)n1` is 13.8%; for `CCc1nnc(NC(=O)c2cc(-c3ccc(Cl)cc3Cl)oc2C)s1` it is 99.4%. The figure for `C/C(=N\NC(=O)Nc1ccccc1)c1nnn(-c2ccc([N+](=O)[O-])cc2)c1C` is 103%; for `C#C[C@]1(O)CC[C@H]2[C@@H]3CC=C4c5sc(Nc6cc(Cl)ccc6OC)nc5CC[C@]4(C)[C@H]3CC[C@@]21C` it is 22.3%; for `O=C(O)CC1CCN(c2ccc3nnc(Cl)n3n2)CC1` it is 99.1%. As to `Cc1cc2nc(C(Cl)Cl)nc(-c3ccc(S(=O)(=O)N(C)C)cc3)n2n1`, the growth was 48.7%. The figure for `CCOC(=O)c1ccccc1NC1=C(Cl)C(=O)c2nc(C)ccc2C1=O` is 95.1%. The figure for `Cc1ccc([C@H]2c3[nH]c4ccccc4c3C[C@H]3C(=O)N(CCCCCCC(=O)NO)CC(=O)N23)s1` is 69.4%; for `NC1CC2(CCN(c3cnc(C(=O)Nc4cc(F)cc5cccnc45)cn3)CC2)C1` it is 81.9%. The result for `O=C(CSc1nc2ccccc2c(=O)n1-c1ccc(Cl)cc1)N/N=C/c1ccc(Oc2ccc(Cl)cc2)cc1` reads 40.8%; that for `CCCCSC1=C(Cl)CN(c2ccc(Cl)cc2)C1=O`, 101%. Consider `CC(=O)/C(N=Nc1ccc2oc(=O)ccc2c1)=C(\C)O`, for which the growth is 30.8%. The result for `CCOC(=O)c1c(NC(=O)c2ccc(C(F)(F)F)cc2)sc2c3c(ccc12)OCN(C)C3` reads 79.5%.
